Experimental findings from PubChem BioAssay (NCATS) are described below.

Several values for one entry are separate records, joined by “and”; a condition that tells them apart may be missing. Identical values can stand only once. Records with an inconclusive call do not appear. A number with no mark means an inactive call. Activity calls are given as the source filed them. The call rests on the fitted dose curve; in most records, active means well fitted curve in the direction sought with a large enough effect; inconclusive means small, poorly fitted or top-dose-only effect, or another doubt; inactive means no such curve, though single readings can be large; an effect the other way counts as inactive or inconclusive.

Test [1] can be described thus: Viability qHTS for spleen associated tyrosine kinase inhibitor (SYKi) naive MV4-11 cells (AID 1963823). Further: nearly all actives have a fitted effect of over 40% in size. The method in brief: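 Luminescence from CellTiter-Glo, developed 10 min at room temperature, gave viability of MV4-11 cells never exposed to SYK inhibitor. Cells (500/well) had been incubated with compounds for 72 hr under standard culture conditions.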
Background: In qHTS, concentration-response curves come from the screen itself.

Test [2] can be described thus: Viability qHTS for spleen associated tyrosine kinase inhibitor (SYKi) drug resistant MV4-11 cells (AID 1963824). Further: nearly all actives have a fitted effect of over 35% in size. The essentials:
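SYK-inhibitor-resistant MV4-11 AML cells were seeded at 500 per well onto compound and cultured 72 hours (37 °C, 5% CO2). CellTiter-Glo was then added, and after 10 min at room temperature, luminescence gave viability.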

Test [3] is described as follows: Cellular viability qHTS for adrenocortical cancer (ACC) cell line SW-13 (AID 1963989). Further: nearly all actives have a fitted effect of over 65% in size.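 On activity (max response): cells grown in serum-free medium with ITS supplement; on the % scale 0 is the no-effect control and ±100 the full control effect.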 Conditions: SW-13 ACC cells viability, CellTiter-Glo, 48 h; activity (max response): active compounds read low. The method in brief:
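Luminescent ATP read-out (CellTiter-Glo, 20 min at room temperature) measured metabolically competent SW-13 cells after 48 h compound treatment. Final concentrations spanned up to 46 uM; bortezomib served as positive control.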

Test [4] in a line: Cellular viability qHTS for adrenocortical cancer (ACC) cell line NCI-H295R (AID 1963990). Further: nearly all actives have a fitted effect of over 60% in size.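 On activity change, negative = viability loss: 0% = DMSO only wells and -100% = full killing with cytotoxic reference compound.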 The essentials: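 IC50 and maximal efficacy derive from four-parameter logistic modelling of titration curves, with reads scaled between DMSO-only wells (0%) and doxorubicin hydrochloride (100% inhibition). Compounds spanned up to 46 uM over 48 h.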
Potency means the concentration at half of the fitted maximal effect.

As for `CNCCn1c(=O)c2cc(OC)c(OC)cc2c2cnc3cc4c(cc3c21)OCO4`, the Potency was 15.2 nM (active) in test [1], 0.0121 µM (active) in test [2], 42.2 nM (active) in test [3] and 596 nM (active) in test [4].

Consider `CCNCCc1ccc(CN(CC)c2cc(OC)ccc2[C@@H]2CCc3cc(O)ccc3C2)cc1`, for which the Potency was 2350 nM (active) in test [1], 2.95 µM (active) in test [2], 6310 nM (active) in test [3] and 3980 nM (active) in test [4].

For `CCN(CC)CCNC(C(=O)OCCC(C)C)c1ccccc1` (centres undefined), the Potency result in test [1], in test [2] and in test [4] was “inactive” each time. Besides, the activity (max response) in test [3] was -2.2%.

Consider `C=CC(=O)N1CC[C@@H](Oc2nc(Nc3ccc(N4CCC(N5CCN(C)CC5)CC4)cc3)c(C(N)=O)nc2CC)C1`, for which the Potency in test [1] was 32.3 nM (active); in test [2] it was 0.091 µM (active); in test [3] it was 1430 nM (active); in test [4], 7150 nM (active).

Take `CC(C)C[C@@H](N)C(=O)O`: the Potency result in test [1], in test [2] and in test [4] was “inactive” in each case. Also, the activity (max response) in test [3] is 8.35%.

As for `Cc1cc(O)cc2c1[C@]1(C)CC[C@H]3C(C)(C)CCC[C@]3(C)[C@H]1C2`, in test [1], the viability (% of control) was 65.3% [at 4.97 µM]. For the same compound, the viability, % of control in test [2] was 59.2% [at 4.97 µM]. In addition, in test [3], the activity (max response) is -14%. Further, the activity change, negative = viability loss in test [4] was -10.2% [at 3.81 µM].

For `CC1(C(=O)O)CCC2(C)CCC3(C)C(=CC(=O)C4C5(C)CCC(OC6OC(C(=O)O)C(O)C(O)C6OC6OC(C(=O)O)C(O)C(O)C6O)C(C)(C)C5CCC43C)C2C1` (centres undefined), the Potency entry in test [1], in test [2] and in test [4] was “inactive” throughout. The activity (max response) in test [3] is 1.77%.

Take `Cc1c(CN2CCN(S(C)(=O)=O)CC2)sc2c(N3CCOCC3)nc(-c3cnc(N)nc3)nc12`: the Potency was 146 nM (active) in test [1], 0.366 µM (active) in test [2], 891 nM (active) in test [3] and 794 nM (active) in test [4].

Regarding `CNCc1ccccc1`, the Potency result in test [1], in test [2] and in test [4] was “inactive” throughout. Moreover, the activity (max response) in test [3] was 8.2%.

For `CC(C)(C(=O)O)c1ccc(C(O)CCCN2CCC(C(O)(c3ccccc3)c3ccccc3)CC2)cc1` (centres undefined), the Potency result in test [1], in test [2] and in test [4] was “inactive” throughout. The activity (max response) in test [3] was -2.55%.

`C/C=C/C[C@@H](C)C(=O)[C@H]1C(=O)N[C@@H](C(C)C)C(=O)N(C)CC(=O)N(C)[C@@H](CC(C)C)C(=O)N[C@@H](C(C)C)C(=O)N(C)[C@@H](CC(C)C)C(=O)N[C@@H](C)C(=O)N[C@H](C)C(=O)N(C)[C@@H](CC(C)C)C(=O)N(C)[C@@H](CC(C)C)C(=O)N(C)[C@@H](C(C)C)C(=O)N1C`: the Potency in test [1] is 6450 nM (active); in test [2] it was 4.07 µM (active). Moreover, in test [3], the activity (max response) is 4.11%. In addition, in test [4], the Potency result is “inactive”.

`NC(=O)c1ccccc1Nc1ccnc(Nc2cccc(O)c2)n1`: the Potency in test [1] is 372 nM (active); in test [2] it was 0.326 µM (active); in test [3], 17800 nM (active); in test [4] it was 12600 nM (active).

With `O=c1c(-c2ccc(O)cc2)coc2c([C@@H]3O[C@H](CO)[C@@H](O)[C@H](O)[C@H]3O)c(O)ccc12`, the Potency result in test [1], in test [2] and in test [4] was “inactive” in each case. Further, in test [3], the activity (max response) is 3.16%.

For the compound `COc1cc(N2CCN(C)CC2)ccc1Nc1ncc2c(n1)N(C)c1ccccc1C(=O)N2C`, the Potency in test [1] is 934 nM (active); in test [2] it was 1.86 µM (active); in test [3], 15800 nM (active); in test [4], 14100 nM (active).

Take `O=C(O)c1cc(O)c(O)c(O)c1`: the Potency entry in test [1] and in test [4] was “inactive” in each case. In addition, in test [2], the Potency was 13.3 µM (active). For the same compound, the activity (max response) in test [3] was -1.2%.

Turning to `Cn1ncc(Cl)c1-c1cc(C(=O)N[C@H](CN)Cc2ccc(F)c(F)c2)sc1Cl`, the Potency is 9.2 µM (active) and 5.9 µM (active) in test [1]; 11.6 µM (active) and 4.68 µM (active) in test [2]; 8910 nM (active) in test [3]; 3160 nM (active) in test [4].

In the case of `Cc1cc(N2CCOCC2)ccc1Nc1nc(NC2CCCCC2)c2[nH]cnc2n1`, the Potency in test [1] is 833 nM (active); in test [2], 0.461 µM (active); in test [3] it was 25100 nM (active); in test [4] it was 28200 nM (active).

For the compound `C/C=C/c1ccc(O)c(OC)c1`, the Potency entry in test [1], in test [2] and in test [4] was “inactive” in each case. The activity (max response) in test [3] was 1.66%.

With `CCOCCOC(=O)/C=C/c1ccc(OC)cc1`, the Potency result in test [1], in test [2] and in test [4] was “inactive” each time. The activity (max response) in test [3] is -3.52%.

In the case of `NCC1CCN(c2nccc(-c3ccc4ccccc4c3)n2)CC1`, the Potency was 1160 nM (active) in test [1], 1.16 µM (active) in test [2], 22400 nM (active) in test [3] and 10000 nM (active) in test [4].

For the compound `CC1=NN(c2ccc(C(=O)O)cc2)C(=O)/C1=C/c1ccc(-c2cc(C)c(C)cc2[N+](=O)[O-])o1`, the Potency in test [1] is 16600 nM (active); in test [2], 18.6 µM (active). For the same compound, the activity (max response) in test [3] is 11.6%. Further, the Potency entry in test [4] is “inactive”.
